Assay outcomes from PubChem BioAssay.
An excerpt weighted towards active compounds, which were near 4% of everything screened.
Autofluor counter: flagged as autofluorescent in microsphere protease counterscreen; compound autofluorescence counterscreen, microsphere flow cytometry; hits give high values; hit rate 3.1% among 360,000; fluorescence intensity (no concentration beside the values); AID 624483; in the data active = fluorescence intensity above about 16000; inconclusive = no clear call, values can overlap the other calls
BoNT-A LC inh2: inhibitors of Botulinum neurotoxin A light chain protease | multiplex microsphere protease substrate cleavage, flow cytometry | inhibition, % at 10 µM | hit rate 0.17% among 360,000; also: plate controls were buffer without enzyme for full effect and enzyme alone for no effect
Anthrax LF prot: inhibitors of Bacillus anthracis lethal factor protease; multiplex microsphere protease cleavage assay, LF; hit rate 0.12% among 360,000; P15917; inhibition, % at 10 µM; also: plate controls were buffer without enzyme for full effect and enzyme alone for no effect
Target sequence (P15917 whole entry, looked up): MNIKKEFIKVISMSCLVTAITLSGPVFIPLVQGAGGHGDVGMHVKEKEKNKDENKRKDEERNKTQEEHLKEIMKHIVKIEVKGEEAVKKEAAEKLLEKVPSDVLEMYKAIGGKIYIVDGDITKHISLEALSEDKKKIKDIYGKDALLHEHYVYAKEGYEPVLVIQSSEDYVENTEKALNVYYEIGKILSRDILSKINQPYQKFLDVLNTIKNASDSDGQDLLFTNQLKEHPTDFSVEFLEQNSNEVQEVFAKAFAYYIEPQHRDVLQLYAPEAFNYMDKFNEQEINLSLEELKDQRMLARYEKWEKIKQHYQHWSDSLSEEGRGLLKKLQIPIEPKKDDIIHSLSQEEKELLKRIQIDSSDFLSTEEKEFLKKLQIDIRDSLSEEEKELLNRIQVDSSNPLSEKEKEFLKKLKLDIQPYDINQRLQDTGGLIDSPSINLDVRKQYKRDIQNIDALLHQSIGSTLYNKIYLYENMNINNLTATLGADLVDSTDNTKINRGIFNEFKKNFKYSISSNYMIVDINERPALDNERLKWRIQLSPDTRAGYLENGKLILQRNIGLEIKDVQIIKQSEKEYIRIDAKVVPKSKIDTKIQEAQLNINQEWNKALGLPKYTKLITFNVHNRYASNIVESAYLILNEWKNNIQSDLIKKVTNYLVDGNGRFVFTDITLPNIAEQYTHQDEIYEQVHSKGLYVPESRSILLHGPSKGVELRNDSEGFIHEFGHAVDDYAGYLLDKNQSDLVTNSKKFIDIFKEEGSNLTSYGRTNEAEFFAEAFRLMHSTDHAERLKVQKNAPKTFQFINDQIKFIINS
MazEF act: activators of E. coli MazEF toxin-antitoxin RNase | P0AE70 | FAM/BHQ RNA-DNA oligo cleavage fluorescence, 5 h | activation, % at 20 µM | hit rate 0.32% among 350,000 | AID 504720; in the data active = activation above about 50%
BoNT-F LC inh: BoNT F light chain protease inhibition; Multiplex microsphere protease cleavage assay, flow cytometry; inhibition, % at 10 µM; hit rate 0.22% among 360,000; AID 588497; in the data active = inhibition above about 35%, passing the limit was not always enough; inconclusive = no clear call, values can overlap the other calls; also: plate controls were buffer without enzyme for full effect and enzyme alone for no effect
DUSP3 inh: blocks human VHR1 dual specificity phosphatase; recombinant VHR phosphatase, pNPP absorbance; inhibition, % at 13.3 µM; hit rate 0.52% among 290,000; AID 1654; in the data active = inhibition above about 50%
The depositor's hits bear a star; u = inconclusive; x = no result shown. Rule as the data show it, unless noted: active = inhibition above about 30%; inconclusive = no clear call, values can overlap the other calls; inactive = below that.

SMILES	Autofluor counter	BoNT-A LC inh2	Anthrax LF prot	MazEF act	BoNT-F LC inh	DUSP3 inh
C=CCSc1ncc(C#N)c(N)n1	20496*	-2	-2	2	-3	13
Cc1ccc(Cc2c(-c3cccc(Br)c3)nc3ccc(Br)cn23)cc1	7714	9	8	x	0	x
O=C1c2ccccc2S(=O)(=O)N1CC(O)Cn1ccc2ccccc21 (stereo not drawn)	22501*	156*	29	-37	25	25
COC(=O)CN1C(=O)C(C)(C)Oc2ccc(C(=O)NC3CCCC3)cc21	5849	-1	0	9	0	7
CN(C)c1nc2ccc(OCCN3CCCCC3)cc2s1	23663*	-1	0	-2	-1	29
COc1cc(Br)c(S(=O)(=O)Nc2c(C)n(C)n(-c3ccccc3)c2=O)cc1OC	21059*	-1	2	0	-4	3
CC(C)CC(=O)N1CCC(N(CCc2ccccc2)Cc2ccccc2)CC1	4312	-3	-8	0	8	9
CSC1=C(C#N)C(c2ccccc2C)C(C#N)=C(N)N1 (stereo not drawn)	23095*	u	0	7	-5	25
CCOC(=O)N1CCN(C(=O)CN(C2CCCCC2)S(=O)(=O)c2ccc(Cl)cc2)CC1	22589*	1	-1	-3	1	24
Cc1cc(Cl)ccc1OCC(=O)N(Cc1ccco1)c1c(N)n(Cc2ccccc2)c(=O)[nH]c1=O	3180	-1	-7	2	-8	x
COc1ccc(/C=C(/NC(=O)c2ccco2)C(=O)Nc2ccc(C(=O)O)cc2)cc1	5652	0	-2	1	6	-16
Cc1cccc(-n2c(SCc3cc(=O)n4ccsc4n3)nc3ccccc32)c1	4624	6	1	1	-11	0
Cc1cc(C)n2nc(-c3cnn(C)c3C(F)(F)F)cc2n1	19076*	u	-7	1	3	29
CCOc1ccc(-c2cc(C(=O)NCCCN3CCN(CC)CC3)c3ccccc3n2)cc1	21315*	u	0	15	-4	19
C/C(CCc1ccccc1)=N\NC(=O)CC(=O)NCCc1ccccc1	2700	0	2	-4	-6	30
COc1cc(/C=C2\SC(N)=NC2=O)cc(Br)c1O	x	x	x	-16	x	34
N#CC1=C(N)C(C#N)(C#N)[C@H](c2ccncc2)[C@H]2CN(C(=O)OCc3ccccc3)CC=C12	10720	1	0	29	-7	54*
Cc1nn(C)c(C)c1C1C(C#N)=C(N)OC2=C1C(=O)CCC2 (stereo not drawn)	2265	-1	0	-1	-4	2
O=c1[nH]ncc2c3ccccc3n(Cc3ccccc3)c12	3113	0	-2	17	2	19
CC1CCCN(c2oc(-c3cccc4ccccc34)nc2C#N)C1 (stereo not drawn)	17536*	10	-15	2	16	8
CCOC(=O)C1CCCCN1Cc1ccccc1C(F)(F)F (stereo not drawn)	17635*	5	-4	5	4	17
CC(NC(=O)c1ccco1)c1cccc2ccccc12 (stereo not drawn)	22307*	1	0	8	2	-1
Oc1cccc(/C=N/Nc2nn3cnnc3c3ccccc23)c1	3272	-1	-1	5	3	22
CCOc1ccc(NC2=C(Cl)C(=O)N(C3CCCCC3)C2=O)cc1	2463	1	-4	4	-11	-4
Cc1ccccc1NC(=O)CCN1C(=O)CSC1=O	3618	1	-1	9	-2	36
SMILES	Autofluor counter	BoNT-A LC inh2	Anthrax LF prot	MazEF act	BoNT-F LC inh	DUSP3 inh
CCOc1ccc(C2C(C#N)=C(N)Oc3cc(C)n(CCN(C)C)c(=O)c32)cc1OCC (stereo not drawn)	16485*	0	-2	6	0	2
O=C(NCc1cccs1)C1CC(c2ccc(Cl)cc2)=NO1 (stereo not drawn)	3699	0	3	-9	-6	-12
O=C(NCC1CCCO1)c1cccc(Br)c1 (stereo not drawn)	16290*	u	2	-5	-2	23
CCc1ccc(-c2cn(-c3nc(C)cc(C)n3)c(=N)o2)cc1	23477*	-1	-2	-9	-3	10
Cc1cccc(C)c1Nc1nnc(SCC(=O)NC(=O)c2cccn2C)s1	2078	1	-1	-3	1	51*
CC(=O)Nc1ccc(C(=O)OCc2ccccc2Br)cc1	4258	0	0	1	-2	26
COc1ccc(N(C(=O)c2cccc([N+](=O)[O-])c2)S(=O)(=O)c2ccc3c(c2)n(C)c(=O)n3C)cc1	16542*	u	-5	-14	0	14
Nc1ccc(C(=O)N/N=C/c2ccc(N3CCOCC3)s2)cc1	8748	0	-10	-5	-10	x
CC1=NNC(=O)C1CCC(=O)N/N=C\c1ccccc1[N+](=O)[O-] (stereo not drawn)	22394*	u	-1	-3	0	8
CCN(Cc1ccccc1)Cc1cccc([N+](=O)[O-])c1	10649	0	0	1	-4	-26
CCCNC(=O)Cn1c(=O)n(CC(=O)N2CCCCC2)c(=O)c2sccc21	4183	1	0	4	12	56*
C=CCn1c(N)c(-c2nc3ccccc3n2C)sc1=S	22610*	11	14	1	1	15
COc1ccccc1OCC(=O)Nc1ccccn1	22764*	1	1	5	2	28
COc1ccccc1/C=C/c1ccc2cccc(O)c2n1	3712	-1	7	0	u	53*
CN(C)Cc1nc2ccccc2c(=O)n1CC#N	3186	-1	-1	2	-4	-1
O=C1NC(=O)N(Cc2cccs2)C(=O)/C1=C/c1ccc(N2CCOCC2)cc1	3175	0	-9	-22	-9	8
CCCCOc1ccc(C(=O)NCC2(c3ccccc3)CCOCC2)cc1	22415*	u	0	-8	2	14
CN1CCN(c2ccc([N+](=O)[O-])cc2NC(=O)c2ccccc2)CC1	16981*	u	-4	6	-3	22
Cc1ccc2cc3c(NC(=O)c4cccnc4)nn(C)c3nc2c1	2476	2	0	7	1	26
O=[N+]([O-])c1ccc(S(=O)(=O)N/N=C/c2ccc3c(c2)OCO3)cc1	4364	0	3	7	4	19
NC(=O)c1nn(-c2ccccc2)nc1NC(=O)CN1CCCC1	3552	0	3	9	-2	15
Cc1ccc(C(=O)NCC(=O)OCCOc2cccc(Cl)c2)cc1	5142	3	5	-2	5	x
